Laboratory results published in publication PMC4336329 (PLoS ONE, 2015).
The whole screen tested about 310,000 compounds, of which about 14,000 (4.5%) showed an effect of 50% or more. Effects have a minus sign here. For the sample, strong results were picked, then their nearest neighbours and some compounds at random.

Target: human ether-à-go-go-related gene (hERG) potassium channel (human, UniProt Q12809)
Experiment: primary screen, population patch clamp on CHO cells stably expressing hERG; higher = less effect of the substance
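Further: peak tail current of the secondary pulse compared with the same well before compound.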

human ether-à-go-go-related gene (hERG) potassium channel, sequence (Q12809 whole entry, looked up): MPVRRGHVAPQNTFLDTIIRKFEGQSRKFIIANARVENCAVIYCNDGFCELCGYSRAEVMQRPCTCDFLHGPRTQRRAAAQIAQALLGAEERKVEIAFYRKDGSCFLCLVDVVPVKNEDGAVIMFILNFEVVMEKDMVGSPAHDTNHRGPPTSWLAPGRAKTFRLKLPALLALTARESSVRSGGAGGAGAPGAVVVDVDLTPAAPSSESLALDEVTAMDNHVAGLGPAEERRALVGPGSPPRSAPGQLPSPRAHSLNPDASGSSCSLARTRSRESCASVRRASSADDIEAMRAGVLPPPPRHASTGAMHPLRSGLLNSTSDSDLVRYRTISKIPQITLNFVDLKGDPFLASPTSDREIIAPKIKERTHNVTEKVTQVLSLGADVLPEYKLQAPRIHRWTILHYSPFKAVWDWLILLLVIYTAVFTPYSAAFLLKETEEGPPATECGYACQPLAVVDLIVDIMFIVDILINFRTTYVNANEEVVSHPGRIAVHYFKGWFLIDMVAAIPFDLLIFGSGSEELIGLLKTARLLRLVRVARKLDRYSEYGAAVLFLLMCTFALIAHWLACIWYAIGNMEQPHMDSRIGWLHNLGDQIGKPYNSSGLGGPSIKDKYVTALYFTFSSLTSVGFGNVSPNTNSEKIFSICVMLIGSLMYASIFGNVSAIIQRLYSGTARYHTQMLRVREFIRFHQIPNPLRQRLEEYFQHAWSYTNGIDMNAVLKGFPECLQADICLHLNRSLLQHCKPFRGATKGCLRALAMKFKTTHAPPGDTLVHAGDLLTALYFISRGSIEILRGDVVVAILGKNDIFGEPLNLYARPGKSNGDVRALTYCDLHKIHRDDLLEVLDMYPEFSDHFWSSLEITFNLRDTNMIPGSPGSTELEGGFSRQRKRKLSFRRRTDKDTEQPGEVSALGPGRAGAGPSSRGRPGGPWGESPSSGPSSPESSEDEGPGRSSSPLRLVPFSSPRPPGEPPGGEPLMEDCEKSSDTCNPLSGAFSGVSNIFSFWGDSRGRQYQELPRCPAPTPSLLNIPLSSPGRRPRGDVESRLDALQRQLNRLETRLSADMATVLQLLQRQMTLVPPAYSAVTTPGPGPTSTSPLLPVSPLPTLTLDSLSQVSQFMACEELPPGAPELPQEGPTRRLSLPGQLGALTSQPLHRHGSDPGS

SMILES | hERG current change (%, negative = inhibition) at 10uM [%]
CN(C(=S)Nc1ccc(Oc2ccccc2)cc1)c1ccc(O)cc1 | -6.93
COc1ccc(C)cc1N(CC(=O)N1CCOCC1)S(C)(=O)=O | 21.2
O=C(CSc1nc2ccccc2nc1SCC(=O)N1CCOCC1)N1CCOCC1 | -5.85
COc1ccc(NCc2nnc(SCC(=O)Nc3nc(-c4ccccc4)cs3)n2-c2ccccc2)cc1 | 13
COc1ccccc1-n1cc(CN2CCN(C3CCCC3)C(CCO)C2)cn1 (centres unmarked) | -15.3
Cc1ccc2[nH]c3c(=O)n(CC(=O)NCCCN(C)Cc4ccccc4)ncc3c2c1 | -31.6
COc1ccc(C(=O)NC2CCCCC2)cc1S(=O)(=O)N1CCOCC1 | -14.8
O=C(CN1CCN(C(=O)c2ccco2)CC1)Nc1cc(Cl)ccc1Cl | -60.1
O=C1CSC(c2ccc([N+](=O)[O-])cc2)N1Cc1ccccc1 (centres unmarked) | -48.8
CC(=O)c1ccc(NC(=O)C(C)N(C)CC(=O)Nc2cccc(F)c2)cc1 (centres unmarked) | -17.3
CCCCOCCCNC(=O)c1ccc(OC)cc1 | -6.63
COc1ccc(-n2c(CSc3nc(C)cc(C)n3)nnc2SCC(=O)Nc2nccs2)cc1 | -13.2
CCCc1cc(N2CCCC(C(=O)NCc3ccc4c(c3)OCO4)C2)n2ncnc2n1 (centres unmarked) | -78.4
Nc1cccc(-c2cc3ccccc3oc2=O)c1 | 6.38
COc1ccccc1C(=O)Nc1ccccc1N1CCOCC1 | -6.98
O=C(CCc1nnc(Cc2cccc(C(F)(F)F)c2)o1)NC1CC1 | 32.2
O=C(O)C(=O)O.O=C(c1cccs1)N1CCN(Cc2ccncc2)CC1 | -5.94
Cc1ccc(S(=O)(=O)N2CCCC(C(=O)NCCC3=CCCCC3)C2)cc1 (centres unmarked) | -4.03
O=C(Nc1ccnn1C1CCN(Cc2cccc(O)c2)CC1)C1CCCC1 | -36.5
O=C(NC(=S)Nc1nc(-c2ccc([N+](=O)[O-])cc2)cs1)c1ccco1 | 16.5
Cn1c(C(=O)N2CCC(C(=O)N3CCN(Cc4ccc5c(c4)OCO5)CC3)CC2)cc2sccc21 | -60.6
CN(C)S(=O)(=O)c1cccc(C(=O)NCCNC(=O)c2cccc(S(=O)(=O)N(C)C)c2)c1 | 15.9
COc1ccc(-c2ocnc2C(=O)Nc2ccc3c(c2)CCC3)cc1 | 8.64
O=C(O)CN1C(=O)c2ccc(Oc3ccc([N+](=O)[O-])cc3)cc2C1=O | 23.2

SMILES | hERG current change (%, negative = inhibition) at 10uM [%]
Cc1ccc(-c2c(C)sc3nc(CN4CCN(CC(=O)NC5CC5)CC4)[nH]c(=O)c23)cc1 | -71.5
O=C(O)C1=C[C@H](c2coc3ccccc3c2=O)C[C@H](OCCCCO)O1 | 3.91
COCCn1c(-c2ccco2)csc1=Nc1cccnc1.Cl | -3.9
Cc1nc(N)c(C#N)c(-c2ccccc2)c1C | -10.4
CCOc1ccc(N(CC(=O)NC2CCCCC2)C(=O)CCC(=O)Nc2nc(C)cs2)cc1 | -50.6
COc1cc(/C=N/N2CCN(c3ccc(Cl)cc3)CC2)cc(OC)c1OC(C)=O | 9.63
CN(C)c1ccc(CNC(=O)CCNS(=O)(=O)c2cc(Br)cnc2N)cc1 | 12
CCN1/C(=C\C=C\C2=[N+](CC)c3ccccc3C2(C)C)C(C)(C)c2ccccc21.[O-][Cl+3]([O-])([O-])[O-] | -96.7
CCOc1ccccc1N1CC(C(=O)Nc2ccccc2N2CCOCC2)CC1=O (centres unmarked) | 12.5
COc1ccccc1NC(=O)CN1CCN(CC(=O)Nc2ccc(OC)c(OC)c2)CC1 | -24.4
CCN1CCN(CCCCSc2ccccc2)CC1.O=C(O)C(=O)O | -28.3
COc1cccc(CNC(=O)C(=O)N2CCC3(CC2)OCCN3S(=O)(=O)c2ccc(C)cc2)c1 | -57
COc1ccc(-c2cc3ccccc3n2CC(O)CN2CCOCC2)cc1 (centres unmarked) | -13.5
Cn1c(C(=O)OCC(=O)NCc2cccs2)cc2sccc21 | 3.37
Cc1nc(Cl)c2oc3ccccc3c2n1 | 9.28
CCOc1ccc(NS(=O)(=O)c2cc(C(=O)N3CCN(C(C)=O)CC3)ccc2Cl)cc1 | 12.6
Cc1cccc(NC(=O)/C=C/c2ccc3c(c2)OCO3)n1 | 19.1
Cc1ccc(-c2nnc3n2N=C(c2ccc(Br)cc2)CS3)cc1 | -1.26
CCc1ccccc1NC(=O)C1CCCN(c2ncnc3onc(-c4ccc(F)cc4)c23)C1 (centres unmarked) | 11.2
CCCN1CCN(C(=O)Cn2c(=O)oc3cc(S(=O)(=O)NCc4ccccc4)ccc32)CC1 | -6.53
N#Cc1ccc(NC(=O)CNc2cc(S(=O)(=O)N3CCOCC3)ccc2NCC2CCCO2)cc1 (centres unmarked) | -70
COc1ccc(C)cc1NC(=O)CN1CCN(c2ccccn2)CC1 | -11.7
CCC(C)NC(=O)Nc1ccccc1F (centres unmarked) | -24.5
COc1ccc(Cl)cc1NC(=O)CSc1nnc(CNC(=O)c2cccs2)o1 | -39.8

SMILES | hERG current change (%, negative = inhibition) at 10uM [%]
CC(=O)Oc1ccc(-c2cccc(C(=O)N(C)c3ccc(O)cc3)c2)cc1 | -17.8
CCCn1c(=O)c2c(nc3n2CCN3Cc2ccco2)n(C)c1=O | -5.94
COc1ccccc1NS(=O)(=O)c1ccc(O)c(C(=O)OCC(=O)c2ccc(Cl)cc2Cl)c1 | 23.4
C=CCc1cc(C)ccc1OCCOCCN1CCN(C)CC1.O=C(O)C(=O)O | -10.7
CCOCCc1nnc(NC(=O)C2CC(=O)N(c3ccc(OCC)cc3)C2)s1 (centres unmarked) | -18.1
Cc1cccc(C)c1Nc1nnc(SCC(=O)NC2CCS(=O)(=O)C2)s1 (centres unmarked) | 1.96
CCc1ccc(NC(=O)NCC2CCN(Cc3cccc(Cl)c3)CC2)cc1 | -82.9
O=C1CCCC2=C1C(c1ccncc1)c1c(nc(SCc3ccccc3)[nH]c1=O)N2 (centres unmarked) | 17.7
Cc1ccc(C)c(NC(=O)C(NCC(C)(C)N2CCOCC2)c2ccccc2)c1 (centres unmarked) | -62.6
Cc1ccc(CNC(=O)CSc2nc3ccccc3c(=O)n2CCCO)cc1 | -73
COCCCNCCCCOc1c(Cl)cc(C)cc1Br.O=C(O)C(=O)O | -49.2
Cc1occc1C(=O)N(C)CC1CCCN(CCc2ccccc2F)C1 (centres unmarked) | -51.1
Cc1cc(C(=O)CCl)c(C)n1CCc1ccc(F)cc1 | 27.2
CCCNC(=O)C/C(C)=N/NC(=O)COc1ccc(C)cc1Br | -20.9
CCOC(=O)c1[nH]c2ccccc2c1NC(=O)COC | -4.53
COC(=O)c1ccc(C(=O)OC)c(NS(C)(=O)=O)c1 | -1.73
N#Cc1ccccc1/C=N/Nc1nc(-c2ccccc2)c2cc(Cl)ccc2n1 | -46.3
Cc1cc(Br)ccc1OCCCCN1CCC(C)CC1.O=C(O)C(=O)O | -67.9
CSc1nc(NCc2ccccc2)c2c3c(sc2n1)CN(C)CC3 | -78
Cc1cc(C)c(C(=O)OCCNC(=O)c2cccnc2)cc1C | -17.3
O=C(c1ccc2c(c1)OCO2)C1CCCN(C(=O)Nc2ccc(F)cc2F)C1 (centres unmarked) | -30
CCN(CC)CCn1c2c(c(SCC(=O)Nc3ccccc3Cl)nc1=O)CCCC2 | -55.6
Cc1ccc(CSc2nc3ccccc3c(=O)n2CCCC(=O)NCc2ccco2)cc1 | -2.71
CCCNc1c(NS(=O)(=O)c2ccc(Br)cc2)c(=O)oc2ccccc12 | -34.7

SMILES | hERG current change (%, negative = inhibition) at 10uM [%]
Cc1ccccc1NC(=O)Cc1cn(C)c2ccccc12 | 15.1
OC(COc1cccc(OCC(O)CN2CCCC2)c1)CN1CCCC1 (centres unmarked) | -2.86
Cn1cc(Cl)c(C(=O)NNC(=S)NC2CCCCC2)n1 | 15.4
CCN(CC)CCCN(C(=O)c1ccc(Br)cc1)c1nc(-c2ccc(OC)cc2)cs1.Cl | -73.2
O=C(NCC1CCCO1)c1ccc(Cl)c(S(=O)(=O)N2CCOCC2)c1 (centres unmarked) | 12.7
CCN(CC)S(=O)(=O)N1CCC(C(=O)NC2CCCc3ccccc32)CC1 (centres unmarked) | -8
O=C(CCC(=O)N1CCSc2ccccc21)NCc1ccc(Cl)cc1 | -33.8
CN1CCN(Cc2cccc(Oc3ccccc3)c2)CC1 | -28.2
COCCNC(=O)c1cccc(OC2CCN(Cc3ccc(F)cc3OC)CC2)c1 | -23.1
CCCn1c(N)c(C(=O)CN(C)CC(=O)Nc2c(Cl)cccc2Cl)c(=O)[nH]c1=O | -9.48
COc1cccc(NC(=O)COC(=O)c2ccccc2C(=O)N2CCN(c3ccccc3)CC2)c1 | -11.8
Cl.O=C(CCN1CCC(c2ccccc2)C1)c1ccccc1 (centres unmarked) | -35.8
Cc1ccc(NS(=O)(=O)c2c(C)[nH]c(=O)[nH]c2=O)c(C)c1 | 24.3
COc1ccc(C(=O)NC2CC3CCCC(C2)N3CC(C)C)cc1 (centres unmarked) | -34.7
CCOC(=O)Cn1c(-c2ccc(OC)cc2)c(-c2ccc(OC)cc2)nnc1=O | 9.79
COC(=O)c1cc2c(s1)-c1ccccc1OC2 | 0.157
CN1CCN(c2nc3ccccc3nc2C(C#N)C(=O)OC2CCCCC2)CC1 (centres unmarked) | -79.5
N#CCCN1CCN(C2=NC(=O)/C(=C\c3cccs3)S2)CC1 | -52.4
C#CCOCCOCCOCCNc1nc(N2CCN(C(=O)CCCCCCCCCCNC(=O)Cn3cc(C[C@@H](C)O)nn3)CC2)nc(N2CCN(C(=O)CCCCCCCCCCNC(=O)[C@H](CCCCN)n3cc(CCCC(=O)O)nn3)CC2)n1 | -1.72
O=C(O)C(=O)O.c1cncc(CNCCc2ccc3c(c2)OCO3)c1 | 8.84
NC(=O)CSC1=Nc2ccccc2C2=NC(CC(=O)NCc3cccs3)C(=O)N12 (centres unmarked) | 11.2
Cc1ccc(-c2cc(-c3ccc(C)cc3)[n+](-c3ccc(C(=O)O)cc3)c(-c3ccc(C)cc3)c2)cc1.[O-][Cl+3]([O-])([O-])[O-] | 26.5
CC(C)CC(NC(=O)C1CCC(C)CC1)C(=O)NCc1ccccn1 (centres unmarked) | 18
